# Shown is part of a subset that was picked to be rich in the strongest signals.
# Legend:
# Assay in all cases: glycan array binding signal (z-score within array); higher = stronger binding
# Conditions in all cases: glycan notation: IUPAC condensed, linker removed; mutation: D21K
# [1] = target: Fuc(a1-2)Gal(b1-3)GalNAc(a1-3)[Fuc(a1-2)]Gal(b1-4)GlcNAc
# In short: (§1)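 Glycan array binding is given as a within-array Z-score, which can be read as non-binding when negative. The arrays, 3228 of them, came from the Consortium for Functional Glycomics database and were retained only where the protein sequence was available. Z-scores were averaged across arrays of the same protein sequence at different concentrations or buffers and across linkers.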
# [2] = target: Fuc(a1-2)Gal(b1-4)[Fuc(a1-3)]GlcNAc
# In short: as §1
# [3] = target: Fuc(a1-2)[Gal(a1-3)]Gal(b1-4)GlcNAc
# In short: as §1
# [4] = target: Fuc(a1-2)[Gal(a1-3)]Gal(b1-4)GlcNAc(b1-3)GalNAc
# In short: as §1
# [5] = target: Fuc(a1-2)[Gal(a1-3)]Gal(b1-4)GlcNAc(b1-3)[Fuc(a1-2)[Gal(a1-3)]Gal(b1-4)GlcNAc(b1-6)]GalNAc
# In short: as §1
# [6] = target: Fuc(a1-2)[Gal(a1-3)]Gal(b1-4)GlcNAc(b1-6)GalNAc
# In short: as §1
# [7] = target: Fuc(a1-2)[Gal(a1-3)]Gal(b1-4)[Fuc(a1-3)]GlcNAc
# In short: as §1
# [8] = target: Fuc(a1-2)[GalNAc(a1-3)]Gal(b1-4)GlcNAc(b1-2)Man(a1-3)[Fuc(a1-2)[GalNAc(a1-3)]Gal(b1-4)GlcNAc(b1-2)Man(a1-6)]Man(b1-4)GlcNAc(b1-4)GlcNAc
# In short: as §1
# [9] = target: Fuc(a1-2)[GalNAc(a1-3)]Gal(b1-4)GlcNAc(b1-3)[Fuc(a1-2)[GalNAc(a1-3)]Gal(b1-4)GlcNAc(b1-6)]GalNAc
# In short: as §1
# [10] = target: Gal(a1-3)Gal(b1-4)GlcNAc(b1-2)Man
# In short: as §1
# Gal(a1-4)GlcNAc = target: Gal(a1-4)GlcNAc
# In short: as §1
# Gal(a1-6)Glc = target: Gal(a1-6)Glc
# In short: as §1
# [11] = target: Gal(b1-3)GalNAc(b1-3)Gal(a1-4)Gal(b1-4)Glc
# In short: as §1
# [12] = target: Gal(b1-3)GalNAc(b1-4)[Neu5Ac(a2-3)]Gal(b1-4)Glc
# In short: as §1
# [13] = target: Gal(b1-3)GlcNAc(b1-2)Man(a1-3)[GlcNAc(b1-4)][Gal(b1-3)GlcNAc(b1-2)Man(a1-6)]Man(b1-4)GlcNAc(b1-4)GlcNAc
# In short: as §1
# [14] = target: Gal(b1-3)GlcNAc(b1-3)Gal(b1-4)Glc
# In short: as §1
# [15] = target: Gal(b1-3)GlcNAc(b1-3)Gal(b1-4)GlcNAc(b1-3)Gal(b1-4)GlcNAc(b1-2)[Gal(b1-3)GlcNAc(b1-3)Gal(b1-4)GlcNAc(b1-3)Gal(b1-4)GlcNAc(b1-6)]Man(a1-6)[Gal(b1-3)GlcNAc(b1-3)Gal(b1-4)GlcNAc(b1-3)Gal(b1-4)GlcNAc(b1-2)Man(a1-3)]Man(b1-4)GlcNAc(b1-4)[Fuc(a1-6)]GlcNAc
# In short: as §1
# Gal(b1-3)GlcNAc6S = target: Gal(b1-3)GlcNAc6S
# In short: as §1
# [16] = target: Gal(b1-3)[Fuc(a1-4)]GlcNAc(b1-2)Man(a1-3)[Gal(b1-3)[Fuc(a1-4)]GlcNAc(b1-2)Man(a1-6)]Man(b1-4)GlcNAc(b1-4)[Fuc(a1-6)]GlcNAc
# In short: as §1
# [17] = target: Gal(b1-3)[GlcNAc(b1-6)]GalNAc
# In short: as §1
# [18] = target: Gal(b1-4)GlcNAc(b1-3)Gal(b1-4)GlcNAc(b1-2)Man(a1-3)[Gal(b1-4)GlcNAc(b1-3)Gal(b1-4)GlcNAc(b1-2)Man(a1-6)]Man(b1-4)GlcNAc(b1-4)[Fuc(a1-6)]GlcNAc
# In short: as §1
# [19] = target: Gal(b1-4)GlcNAc(b1-3)Gal(b1-4)GlcNAc(b1-3)Gal(b1-4)GlcNAc(b1-3)Gal(b1-4)GlcNAc(b1-2)[Gal(b1-4)GlcNAc(b1-3)Gal(b1-4)GlcNAc(b1-3)Gal(b1-4)GlcNAc(b1-3)Gal(b1-4)GlcNAc(b1-6)]Man(a1-6)[Gal(b1-4)GlcNAc(b1-3)Gal(b1-4)GlcNAc(b1-3)Gal(b1-4)GlcNAc(b1-3)Gal(b1-4)GlcNAc(b1-2)Man(a1-3)]Man(b1-4)GlcNAc(b1-4)[Fuc(a1-6)]GlcNAc
# In short: as §1
# [20] = target: Gal(b1-4)GlcNAc(b1-3)Gal(b1-4)GlcNAc(b1-3)GalNAc
# In short: as §1
# [21] = target: Gal(b1-4)GlcNAc(b1-3)Gal(b1-4)GlcNAc(b1-6)[Gal(b1-3)]GalNAc
# In short: as §1
# [22] = target: Gal(b1-4)GlcNAc(b1-3)Gal(b1-4)[Fuc(a1-3)]GlcNAc(b1-3)Gal(b1-4)[Fuc(a1-3)]GlcNAc
# In short: as §1
# Gal3S6S(b1-4)GlcNAc = target: Gal3S6S(b1-4)GlcNAc
# In short: as §1
# Gal6S(b1-3)GlcNAc6S = target: Gal6S(b1-3)GlcNAc6S
# In short: as §1
binder,measurement,setting,value
KILRGVCKKIMRTFLRRISKKILTGKK [C7A (Sus scrofa)],glycan array binding signal (z-score),[1],-0.784
same,glycan array binding signal (z-score),[2],-1.12
same,glycan array binding signal (z-score),[3],0.504
same,glycan array binding signal (z-score),[4],-1.37
same,glycan array binding signal (z-score),[5],-0.287
same,glycan array binding signal (z-score),[6],0.121
same,glycan array binding signal (z-score),[7],1.3
same,glycan array binding signal (z-score),[8],-0.971
same,glycan array binding signal (z-score),[9],0.698
same,glycan array binding signal (z-score),[10],-0.255
same,glycan array binding signal (z-score),Gal(a1-4)GlcNAc,-1.02
same,glycan array binding signal (z-score),Gal(a1-6)Glc,-1.76
same,glycan array binding signal (z-score),[11],2.25
same,glycan array binding signal (z-score),[12],0.649
same,glycan array binding signal (z-score),[13],0.213
same,glycan array binding signal (z-score),[14],-0.894
same,glycan array binding signal (z-score),[15],0.352
same,glycan array binding signal (z-score),Gal(b1-3)GlcNAc6S,1.73
same,glycan array binding signal (z-score),[16],-1.63
same,glycan array binding signal (z-score),[17],-0.867
same,glycan array binding signal (z-score),[18],3.05
same,glycan array binding signal (z-score),[19],-0.172
same,glycan array binding signal (z-score),[20],2.33
same,glycan array binding signal (z-score),[21],2.48
same,glycan array binding signal (z-score),[22],-0.696
same,glycan array binding signal (z-score),Gal3S6S(b1-4)GlcNAc,2.5
same,glycan array binding signal (z-score),Gal6S(b1-3)GlcNAc6S,2.66

# Reference: the supplement of paper PMC8728848
